Source: PubChem BioAssay (NCATS)
For part of these data: Measured potencies and affinities stand elsewhere. Active and inactive are the calls of the source. How the calls were made is not given here.

Details: Ebola virus entry assay, green fluorescence channel
Wherever efficacy is given: 0% is about no effect.

Which efficacy does the source give for COC(=O)c1nc(Cl)c(Cl)nc1N here?
Its efficacy is 66.4% (inactive).

With Cc1cc(C)c(/C=C2\C(=O)Nc3ccccc32)[nH]1 as the molecule, how does the efficacy read?
The efficacy was 78.6% (inactive).

With O=C(CCCN1CCN(c2ccccn2)CC1)c1ccc(F)cc1 as the molecule, how does the efficacy read?
Its efficacy is 28.5% (inactive).

For CC1(C)O[C@@H]2C[C@H]3[C@@H]4C[C@H](F)C5=CC(=O)C=C[C@]5(C)[C@H]4[C@@H](O)C[C@]3(C)[C@]2(C(=O)CO)O1, which efficacy is on record?
The efficacy was 79.9% (inactive).

With CCn1c(=O)c2c(nc(C=Cc3ccc(OC)c(OC)c3)n2C)n(CC)c1=O as the molecule, how does the efficacy read?
Its efficacy is 44.2% (inactive).

Which efficacy does the source give for Cc1ccc([N+](=O)[O-])[c]2c1[O][Hg]2 here?
Its efficacy is -177% (inactive).

For C[C@]12Cc3nonc3C[C@@H]1CC[C@@H]1[C@@H]2CC[C@@]2(C)[C@H]1CC[C@]2(C)O, which efficacy is on record?
Its efficacy is 48.4% (inactive).

For COc1cc2c(cc1OC)C(C(C(=O)N(CCc1ccc(OC)c(OC)c1OC)CCc1ccc(OC)c(OC)c1OC)c1ccccc1)=NCC2 (stereo not drawn), which efficacy is on record?
Its efficacy is 62.1% (inactive).

With O=Cc1ccccc1C=O as the molecule, how does the efficacy read?
The efficacy was -22.6% (inactive).

With O=C(Cn1ccnc1[N+](=O)[O-])NCCO as the molecule, how does the efficacy read?
The efficacy was -27.8% (inactive).

For CCCC(=O)O[C@]1(C(=O)CC)CC[C@H]2[C@@H]3CCC4=CC(=O)CC[C@]4(C)[C@H]3[C@@H](O)C[C@@]21C, which efficacy is on record?
Its efficacy is 46.1% (inactive).

Which efficacy does the source give for CN1Cc2c(N)cccc2C(c2ccccc2)C1 (stereo not drawn) here?
The efficacy was 99.7% (inactive).

Which efficacy does the source give for C#C[C@]1(O)CC[C@H]2[C@@H]3CCC4=CC(=O)CCC4=C3C=C[C@@]21CC here?
The efficacy was 138% (inactive).

With C#C[C@]1(O)C=C[C@H]2[C@@H]3CCC4=CC(=O)CC[C@@H]4[C@H]3CC[C@@]21CC as the molecule, how does the efficacy read?
The efficacy was 51.7% (inactive).

For COC(=O)Nc1nc2ccc(Sc3ccccc3)cc2[nH]1, which efficacy is on record?
The efficacy was 73.8% (inactive).

For c1ccc(CNCCNCc2ccccc2)cc1, which efficacy is on record?
The efficacy was 55.2% (inactive).

Which efficacy does the source give for CC(=O)OCC(=O)[C@@]12N=C(C)O[C@@H]1C[C@H]1[C@@H]3CCC4=CC(=O)C=C[C@]4(C)[C@H]3[C@@H](O)C[C@@]12C here?
Its efficacy is 27% (inactive).

For O=C(Nc1ccc([N+](=O)[O-])cc1)Nc1ccc([N+](=O)[O-])cc1, which efficacy is on record?
The efficacy was -37.1% (inactive).

For CC[C@H]1C[C@H]2[C@@H]3CCC4=CC(=O)CC[C@@H]4[C@H]3CC[C@]2(C)[C@H]1O, which efficacy is on record?
Its efficacy is 63.1% (inactive).

With C[C@]12CC[C@H]3[C@@H](CCC4=CC(=O)CC[C@@]43C)[C@@H]1CC[C@@H]2C(=O)CO as the molecule, how does the efficacy read?
The efficacy was 61.9% (inactive).

For CC#C[C@]1(O)CC[C@H]2[C@@H]3C[C@H](C)C4=CC(=O)CC[C@]4(C)[C@H]3CC[C@@]21C, which efficacy is on record?
The efficacy was 83.4% (inactive).

Which efficacy does the source give for C[C@]12CCC(=O)C=C1CC[C@@H]1[C@@H]2CC[C@@]2(C)[C@H]1CC[C@]2(O)C(=O)CO here?
The efficacy was 55.8% (inactive).

Which efficacy does the source give for CC(=O)OCC(=O)[C@@]1(O)CC[C@H]2[C@@H]3CCC4=CC(=O)C=C[C@]4(C)[C@H]3[C@@H](O)C[C@@]21C here?
The efficacy was -46.1% (inactive).

For CCOC(=O)OC(C)OC(=O)[C@@H]1N2C(=O)[C@@H](NC(=O)[C@H](N)c3ccccc3)[C@H]2SC1(C)C (stereo partly drawn), which efficacy is on record?
Its efficacy is 47.6% (inactive).

With CCC(=O)O[C@]1(C(=O)COC)[C@@H](C)C[C@H]2[C@@H]3CCC4=CC(=O)C=C[C@]4(C)C3(F)[C@@H](O)C[C@@]21C (stereo partly drawn) as the molecule, how does the efficacy read?
Its efficacy is 67.5% (inactive).

For CCCCC/C=C\C/C=C\CCCCCCCC(=O)NC(C)c1ccccc1 (stereo not drawn), which efficacy is on record?
Its efficacy is 130% (inactive).

With COP(=S)(OC)Oc1ccc(S(N)(=O)=O)cc1 as the molecule, how does the efficacy read?
Its efficacy is -39.4% (inactive).

For CCOP(=S)(OCC)O/N=C(\C#N)c1ccccc1, which efficacy is on record?
Its efficacy is -42.7% (inactive).

Which efficacy does the source give for CC(C(O)c1ccccc1)N(C)C/C=C/c1ccccc1 (stereo not drawn) here?
The efficacy was 90.1% (inactive).

Which efficacy does the source give for CCN(CC)C(=O)Nc1ccc(OCC(O)CNC(C)(C)C)c(C(C)=O)c1 (stereo not drawn) here?
Its efficacy is -36% (inactive).

For c1cnc(N2CCN(Cc3ccc4c(c3)OCO4)CC2)nc1, which efficacy is on record?
Its efficacy is 47.2% (inactive).

For CCOC(=O)OCC/C(SC(=O)OCC)=C(\C)N(C=O)Cc1cnc(C)nc1N, which efficacy is on record?
Its efficacy is 26.7% (inactive).

With C[C@@H]1C[C@H]2[C@@H]3CCC4=CC(=O)C=C[C@]4(C)[C@@]3(F)[C@@H](O)C[C@]2(C)[C@@]1(O)C(=O)COC(=O)c1ccncc1 as the molecule, how does the efficacy read?
Its efficacy is 33.7% (inactive).

With O=C(NCC1CN(c2ccc(N3CCOCC3=O)cc2)C(=O)O1)c1ccc(Cl)s1 (stereo not drawn) as the molecule, how does the efficacy read?
The efficacy was 23% (inactive).

Which efficacy does the source give for C=C1C(=C/C=C2\CCC[C@]3(C)[C@@H]([C@H](C)/C=C/[C@@H](O)C4CC4)CC[C@@H]23)C[C@@H](O)C[C@@H]1O here?
Its efficacy is 59.6% (inactive).

For CCCCCOc1ccccc1/C(=C\SC)n1ccnc1, which efficacy is on record?
Its efficacy is 106% (inactive).

With C[C@@H]1CC[C@H]2[C@@H](C)C(=O)O[C@@H]3O[C@@]4(C)CC[C@@H]1[C@]32OO4 as the molecule, how does the efficacy read?
The efficacy was 76.3% (inactive).

Which AC50 does the source give for O=C1OC2(c3ccc(O)cc3Oc3cc(O)ccc32)c2ccccc21 here?
The AC50 was 25.1 µM (active).

With Cc1nc2ccccc2c(=O)n1-c1ccccc1Cl as the molecule, how does the efficacy read?
The efficacy was 30.7% (inactive).

Details: Ebola virus entry assay, blue channel fluorescence

For COC(=O)c1nc(Cl)c(Cl)nc1N, which outcome is on record?
The outcome was “inactive”.

Which outcome does the source give for Cc1cc(C)c(/C=C2\C(=O)Nc3ccccc32)[nH]1 here?
Its outcome is “inactive”.

With O=C(CCCN1CCN(c2ccccn2)CC1)c1ccc(F)cc1 as the molecule, how does the outcome read?
The outcome was “inactive”.

For CC1(C)O[C@@H]2C[C@H]3[C@@H]4C[C@H](F)C5=CC(=O)C=C[C@]5(C)[C@H]4[C@@H](O)C[C@]3(C)[C@]2(C(=O)CO)O1, which outcome is on record?
Its outcome is “inactive”.

With CCn1c(=O)c2c(nc(C=Cc3ccc(OC)c(OC)c3)n2C)n(CC)c1=O as the molecule, how does the outcome read?
The outcome was “inactive”.

With Cc1ccc([N+](=O)[O-])[c]2c1[O][Hg]2 as the molecule, how does the AC50 read?
The AC50 was 1.78 µM (active).

Which AC50 does the source give for C[C@]12Cc3nonc3C[C@@H]1CC[C@@H]1[C@@H]2CC[C@@]2(C)[C@H]1CC[C@]2(C)O here?
The AC50 was 15.8 µM (active).

For COc1cc2c(cc1OC)C(C(C(=O)N(CCc1ccc(OC)c(OC)c1OC)CCc1ccc(OC)c(OC)c1OC)c1ccccc1)=NCC2 (stereo not drawn), which outcome is on record?
The outcome was “inactive”.

For O=Cc1ccccc1C=O, which outcome is on record?
The outcome was “inactive”.

For O=C(Cn1ccnc1[N+](=O)[O-])NCCO, which outcome is on record?
The outcome was “inactive”.

With CCCC(=O)O[C@]1(C(=O)CC)CC[C@H]2[C@@H]3CCC4=CC(=O)CC[C@]4(C)[C@H]3[C@@H](O)C[C@@]21C as the molecule, how does the outcome read?
Its outcome is “inactive”.

Which AC50 does the source give for CN1Cc2c(N)cccc2C(c2ccccc2)C1 (stereo not drawn) here?
Its AC50 is 17.8 µM (active).

With C#C[C@]1(O)CC[C@H]2[C@@H]3CCC4=CC(=O)CCC4=C3C=C[C@@]21CC as the molecule, how does the AC50 read?
Its AC50 is 20 µM (active).

For C#C[C@]1(O)C=C[C@H]2[C@@H]3CCC4=CC(=O)CC[C@@H]4[C@H]3CC[C@@]21CC, which outcome is on record?
The outcome was “inactive”.

With COC(=O)Nc1nc2ccc(Sc3ccccc3)cc2[nH]1 as the molecule, how does the outcome read?
The outcome was “inactive”.

For c1ccc(CNCCNCc2ccccc2)cc1, which outcome is on record?
The outcome was “inactive”.

With CC(=O)OCC(=O)[C@@]12N=C(C)O[C@@H]1C[C@H]1[C@@H]3CCC4=CC(=O)C=C[C@]4(C)[C@H]3[C@@H](O)C[C@@]12C as the molecule, how does the outcome read?
Its outcome is “inactive”.

Which outcome does the source give for O=C(Nc1ccc([N+](=O)[O-])cc1)Nc1ccc([N+](=O)[O-])cc1 here?
Its outcome is “inactive”.

Which outcome does the source give for CC[C@H]1C[C@H]2[C@@H]3CCC4=CC(=O)CC[C@@H]4[C@H]3CC[C@]2(C)[C@H]1O here?
Its outcome is “inactive”.

For C[C@]12CC[C@H]3[C@@H](CCC4=CC(=O)CC[C@@]43C)[C@@H]1CC[C@@H]2C(=O)CO, which outcome is on record?
The outcome was “inactive”.

Which outcome does the source give for CC#C[C@]1(O)CC[C@H]2[C@@H]3C[C@H](C)C4=CC(=O)CC[C@]4(C)[C@H]3CC[C@@]21C here?
Its outcome is “inactive”.

Which outcome does the source give for C[C@]12CCC(=O)C=C1CC[C@@H]1[C@@H]2CC[C@@]2(C)[C@H]1CC[C@]2(O)C(=O)CO here?
Its outcome is “inactive”.

With CC(=O)OCC(=O)[C@@]1(O)CC[C@H]2[C@@H]3CCC4=CC(=O)C=C[C@]4(C)[C@H]3[C@@H](O)C[C@@]21C as the molecule, how does the outcome read?
The outcome was “inactive”.

For CCOC(=O)OC(C)OC(=O)[C@@H]1N2C(=O)[C@@H](NC(=O)[C@H](N)c3ccccc3)[C@H]2SC1(C)C (stereo partly drawn), which outcome is on record?
The outcome was “inactive”.

With CCC(=O)O[C@]1(C(=O)COC)[C@@H](C)C[C@H]2[C@@H]3CCC4=CC(=O)C=C[C@]4(C)C3(F)[C@@H](O)C[C@@]21C (stereo partly drawn) as the molecule, how does the outcome read?
The outcome was “inactive”.

For CCCCC/C=C\C/C=C\CCCCCCCC(=O)NC(C)c1ccccc1 (stereo not drawn), which outcome is on record?
The outcome was “inactive”.

Which outcome does the source give for COP(=S)(OC)Oc1ccc(S(N)(=O)=O)cc1 here?
Its outcome is “inactive”.

Which outcome does the source give for CCOP(=S)(OCC)O/N=C(\C#N)c1ccccc1 here?
Its outcome is “inactive”.

For CC(C(O)c1ccccc1)N(C)C/C=C/c1ccccc1 (stereo not drawn), which AC50 is on record?
Its AC50 is 22.4 µM (active).

Which outcome does the source give for CCN(CC)C(=O)Nc1ccc(OCC(O)CNC(C)(C)C)c(C(C)=O)c1 (stereo not drawn) here?
The outcome was “inactive”.

For c1cnc(N2CCN(Cc3ccc4c(c3)OCO4)CC2)nc1, which outcome is on record?
The outcome was “inactive”.

For CCOC(=O)OCC/C(SC(=O)OCC)=C(\C)N(C=O)Cc1cnc(C)nc1N, which outcome is on record?
Its outcome is “inactive”.

With C[C@@H]1C[C@H]2[C@@H]3CCC4=CC(=O)C=C[C@]4(C)[C@@]3(F)[C@@H](O)C[C@]2(C)[C@@]1(O)C(=O)COC(=O)c1ccncc1 as the molecule, how does the outcome read?
The outcome was “inactive”.

For O=C(NCC1CN(c2ccc(N3CCOCC3=O)cc2)C(=O)O1)c1ccc(Cl)s1 (stereo not drawn), which outcome is on record?
The outcome was “inactive”.

With C=C1C(=C/C=C2\CCC[C@]3(C)[C@@H]([C@H](C)/C=C/[C@@H](O)C4CC4)CC[C@@H]23)C[C@@H](O)C[C@@H]1O as the molecule, how does the outcome read?
Its outcome is “inactive”.

With CCCCCOc1ccccc1/C(=C\SC)n1ccnc1 as the molecule, how does the outcome read?
The outcome was “inactive”.

With C[C@@H]1CC[C@H]2[C@@H](C)C(=O)O[C@@H]3O[C@@]4(C)CC[C@@H]1[C@]32OO4 as the molecule, how does the outcome read?
Its outcome is “inactive”.

Which outcome does the source give for O=C1OC2(c3ccc(O)cc3Oc3cc(O)ccc32)c2ccccc21 here?
The outcome was “inactive”.

With Cc1nc2ccccc2c(=O)n1-c1ccccc1Cl as the molecule, how does the outcome read?
Its outcome is “inactive”.
